Screening data (PubChem)
Six1-Eya2 inh – inhibitors of human Six1/Eya2 interaction; Q15475+O00167; AlphaScreen GST-Six1/His-Eya2 binding, biochemical; hits give low values; activity change, % (test concentration not listed); 0.56% of 360,000 active; AID 651725; in the data active means activity change below about -65%; inconclusive means mostly about -30% to -63%; further: on the % scale 0 is the no-effect control and ±100 the full control effect
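Six1/Eya2 binding was read as AlphaScreen signal after compounds were pinned into GST-Six1 plus His-tagged Eya2 (5X stock 250/500 nM) in pH 8.0 Tris/NaCl/TCEP buffer, beads added, then incubated 1 h, 37 C, dark.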
HP1b binding inh – inhibitors of HP1-beta chromodomain binding to methylated histone tails; AlphaScreen HP1-beta / biotin-H3K9me3 peptide binding; 0.56% of 390,000 active; AID 540317; Potency, µM (doses to about 114 µM), for the others: at the top dose activity change, negative = inhibition, usual class: inhibitors; P83916; further: potency means the concentration at half of the fitted maximal effect; nearly all actives have a fitted effect of over 70% in size
Target sequence (P83916 whole entry, looked up): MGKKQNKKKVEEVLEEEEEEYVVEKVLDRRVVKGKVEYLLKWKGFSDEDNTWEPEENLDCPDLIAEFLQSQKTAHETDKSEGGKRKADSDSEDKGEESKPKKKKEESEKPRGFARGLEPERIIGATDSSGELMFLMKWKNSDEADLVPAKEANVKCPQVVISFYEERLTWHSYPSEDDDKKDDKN
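HP1-beta protein (50 nM final) preincubated 30 min at room temperature with biotinylated H3(1-18)K9me3 peptide (50 nM) in PBS pH 7.4, 0.01% Tween-20, then compound added for 30 min. AlphaScreen streptavidin donor/nickel chelate acceptor beads (10 ug/mL final), 30 min dark, luminescence read.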
CtBP-E1A blk – inhibitors of CtBP/E1A interaction. AlphaScreen GST-E1A/His-CtBP binding, 1536-well; hits give low values. activity change, % (no concentration beside the values). 0.49% of 340,000 active; in the data active means activity change below about -65%; inconclusive means mostly about -30% to -63%; further: on the % scale 0 is the no-effect control and ±100 the full control effect
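Homogeneous bead-based format: GST-tagged E1A captured on glutathione donor beads, His-tagged CtBP on nickel acceptor beads; compounds precede bead addition by 2 h at 37 °C.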
G9a block – inhibitors of human histone lysine methyltransferase G9a. Q96KQ7. G9a H3K9 monomethylation, AlphaScreen, 2 h. Potency, µM (doses to about 102 µM), for the others: at the highest dose activity, negative = inhibition, most hits filed as inhibitors. 8.8% of 350,000 active. AID 504332; further: potency means the concentration at half of the fitted maximal effect; on the % scale 0 is the no-effect control and ±100 the full control effect; nearly all actives have a fitted effect of over 75% in size
Target sequence (Q96KQ7 913-1193 limits assumed): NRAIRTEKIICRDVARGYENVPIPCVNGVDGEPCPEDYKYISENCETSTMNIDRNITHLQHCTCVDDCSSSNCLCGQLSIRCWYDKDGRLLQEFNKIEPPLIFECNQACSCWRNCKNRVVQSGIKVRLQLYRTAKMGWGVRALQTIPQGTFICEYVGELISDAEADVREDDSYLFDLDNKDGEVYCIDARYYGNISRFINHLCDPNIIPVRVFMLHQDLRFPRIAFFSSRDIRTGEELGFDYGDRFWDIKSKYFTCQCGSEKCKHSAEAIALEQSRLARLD
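Using a bead-based AlphaScreen, monomethylated H3K9 product from 2 h room-temperature reactions (G9a 20 nM, peptide 500 nM, SAM 20 uM) was detected with 0.5 ug/mL rabbit anti-H3K9me1 antibody.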
BAZ2B inh – inhibitors of human BAZ2B bromodomain | Q9UIF8 | AlphaScreen BAZ2B-H3K14Ac peptide displacement | Potency, µM (highest dose often 114 µM), for the others: top-dose activity change, negative = inhibition, actives largely listed as inhibitors | 4.4% of 360,000 active | AID 504333; further: potency means the concentration at half of the fitted maximal effect; on the % scale 0 is the no-effect control and ±100 the full control effect; nearly all actives have a fitted effect of over 60% in size
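Protein-peptide AlphaScreen: BAZ2B 50 nM, b-H3K14Ac 50 nM, 1x PBS pH 7.4 + 0.01% Tween-20. Preincubation 30 min RT; cpd 30 min RT (top 110 uM); beads 20 min RT, light-protected.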
JMJD2A Tudor inh – JMJD2A Tudor domain (human) inhibition | O75164 | AlphaScreen JMJD2A-Tudor / H3K4me3 peptide binding | Potency, µM (doses to about 114 µM), for the others: at the top dose activity change, negative = inhibition, actives largely listed as inhibitors | 4.4% of 390,000 active | AID 504339; further: potency means the concentration at half of the fitted maximal effect; on the % scale 0 is the no-effect control and ±100 the full control effect; nearly all actives have a fitted effect of over 50% in size
The depositor's hits bear a star; u = inconclusive; x = no result shown; [ ] = another dose, or the depositor's remark. Rows were chosen to be rich in hits. Some 10% of all compounds tested hit in one or more screens of this group. Unless noted, the call rests on the fitted dose curve; in most records, active means well fitted inhibition curve with a large enough effect; inconclusive means small, poorly fitted or top-dose-only effect; inactive means no such curve, though single readings can be large or run the other way.

SMILES	Six1-Eya2 inh	HP1b binding inh	CtBP-E1A blk	G9a block	BAZ2B inh	JMJD2A Tudor inh
Cc1nc(-c2cccnc2)sc1CCNS(=O)(=O)c1ccc(F)cc1	x	30%[57 µM]	x	1%[59 µM]	5%	-12%
O=C(NCc1ccco1)c1ccc(-c2ccccc2Cl)o1	-14	-5%	-15	56µM*	u	-16%
CNC(=S)N/N=C/c1cc(C)n(-c2ccc(Cl)c(Cl)c2)c1C	-17	u	-10	45µM*	35µM*	u
Cn1cccc1/C=N/NC(=O)c1ccccn1	-19	-8%	-26	3.2µM*	35µM*	u
Cc1ccc(-c2csc3nc4c5ccccc5c(NCCCN(C)C)nn4c(=O)c23)cc1	-67*	-20%	u	35µM*	13%	5%
CC(C)c1ccc(NC(=O)CSC2=Nc3ccccc3C3=NC(CC(=O)NCc4ccco4)C(=O)N23)cc1 (stereo not drawn)	x	-5%	x	2%[59 µM]	u	u
c1ccc(-c2noc(-c3cccnc3NCc3ccco3)n2)cc1	x	49%	x	18µM*	-21%	-9%
Cc1c(C2CC(=O)N(c3ccccc3)C2=O)[nH]n(-c2ccccc2)c1=O (stereo not drawn)	-11	20%	-15	35µM*	u	-22%
CC(C)CSc1n[nH]c(=S)s1	3	28µM*	-11	1.8µM*	50µM*	8.9µM*
CC(C)CNc1nc(Oc2ccc(OCC(N)=O)nn2)nc(N2CCOCC2)n1	x	33%	x	1%[59 µM]	-4%	-13%
Cc1cccc(NC(=O)c2cc(Cl)nc3ccccc23)n1	-1	17%	-1	-3%	1%	-12%
CC1CCCN(C(=O)c2ccc(CSc3nc4ccncc4n3Cc3ccccc3)cc2)C1 (stereo not drawn)	x	38%	x	u	-17%	-24%
Cc1ccc(-n2nc(C)cc2NC(=O)c2ccc(C)s2)cc1	2	26%	5	79µM*	10%	7%
CCOc1ccccc1NC(=O)CN1C(=O)COc2ccc(S(=O)(=O)N3CCCCC3)cc21	x	61%	x	3%[59 µM]	-15%	7%
COc1ccc(C(CC(=O)N2CCCCC2)c2c(OC)cc(OC)c3c(-c4ccccc4)cc(=O)oc23)cc1 (stereo not drawn)	-10	-17%	x	-2%[12.7 µM]	45µM*	50µM*
O=C(Nc1nnc(Cc2ccc(Cl)cc2)s1)C1CCN(C(=O)c2ccco2)CC1	x	-3%	x	x	x	-29%
CC(C)(C)C(=O)Nc1ccc(N2CCN(S(C)(=O)=O)CC2)cc1	5	19%	12	15%[59 µM]	-8%	-2%
CC(C)(C)c1ccc(OCc2nnc(-c3ccccc3)o2)cc1	x	188%	x	97%[59 µM]	151%	143%
CCN1c2ccccc2NC2C1C(C(C)=O)C(=O)N2c1ccc(Cl)cc1 (stereo not drawn)	-27	-11%	15	45µM*	u	u
N#Cc1ccc(C(=O)Nc2nnc(-c3cccs3)o2)cc1	-12	15%	-1	x	50µM*	56µM*
COc1ccc(CN2C(=O)N(c3ccc(F)cc3)C(=O)C2CC(=O)Nc2ccccc2)cc1 (stereo not drawn)	x	22%	x	-30%[59 µM]	-7%	-10%
COc1cc2c(cc1OC)-c1cc(NC3CCCC3)nc(=O)n1CC2	u	26%	u	-18%	21%	-32%
CC(C)[C@@H]1NC(=O)c2cc([N+](=O)[O-])cc(I)c2OCC[C@@H](C(N)=O)NC(=O)[C@H](CCC(=O)O)NC1=O	-1	29%	x	45µM*	u	-15%
COc1ccc(/C=N/Nc2ccc([N+](=O)[O-])cc2)cc1Cn1cc([N+](=O)[O-])cn1	2	42%	-2	u	-31%	-21%[11.4 µM]
CCOc1cccc(C2c3c(-c4cc(C)ccc4O)n[nH]c3C(=O)N2Cc2ccco2)c1 (stereo not drawn)	x	0%	x	u	u	u
